Inconclusive results are not listed. Unmarked numbers belong to inactive results. Activity calls are given as the source filed them. Calls follow the shape of the dose curve; as a rule, active = well fitted cell-killing curve with a large enough effect; inconclusive = small, poorly fitted or top-dose-only effect, or effect the other way; inactive = flat fitted curve, though single readings scatter.
What follows are compounds tested on Es-2 (assay: Primary qHTS to identify gynecologic anti-cancer compounds using libraries of approved drugs and bioactive compounds (AID 1345084; also: nearly all actives have a fitted effect of over 55% in size)). Conditions: Gynecologic cancer cell panel viability, ATPlite luminescence, 48 h; series mostly up to 57.5 µM; activity change, negative = cytotoxicity: at the top concentration.
How it was run: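 Cells, 1,000 per well, plated 16 h, then exposed 48 h at 37 C to compounds. Viability by ATPlite luminescence after 15 min at room temperature.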
% is scaled to controls: 0 for no effect and ±100 for the full control effect.

SMILES | activity change, negative = cytotoxicity | Potency
CC1(C)CC[C@]2(C(=O)O[C@@H]3O[C@H](CO)[C@@H](O)[C@H](O)[C@H]3O)CC[C@]3(C)C(=CCC4[C@@]5(C)C[C@@H](O)[C@H](O)C(CO)(CO)C5CC[C@]43C)C2[C@@H]1O (stereo partly drawn) | -2.03% [at 25.3 µM] | –
CO[C@@]12CC3[C@@H]([C@@H](O)[C@@H](OC(C)=O)C4[C@](C)(COC(C)=O)CCC[C@]34C)[C@@H](C)C1=CC(=O)O2 (stereo partly drawn) | 6.02% [at 25.3 µM] | –
C[C@]12C=CC(=O)C=C1CC[C@@H]1[C@@H]2[C@@H](O)C[C@@]2(C)[C@H]1CC[C@]2(O)C(=O)COC(=O)CCC(=O)O | 0.871% | –
CC1CCC2C(C)(C)C(O)CCC2(C)C12Cc1c(O)cc3c(c1O2)C(N)=NC3 (stereo not drawn) | -0.56% [at 38.5 µM] | –
CC12CC34C=CC(=O)C(C)(CCC(=O)O)C3C(CC1C4)O2 (stereo not drawn) | -0.119% | –
O=C(O)C[C@H]1CCC(=O)[C@@H]1C/C=C\CCOC1OC(CO)C(O)C(O)C1O (stereo partly drawn) | -7.28% [at 38.5 µM] | –
COc1cc(/C=C/CO)ccc1O[C@@H]1O[C@H](CO)[C@@H](O)[C@H](O)[C@H]1O | -0.765% [at 38.5 µM] | –
COc1ccc([C@H]2Cc3cccc(O)c3C(=O)O2)cc1 | 0.248% | –
CC(=O)OC(C)OC(=O)C(C)c1ccc(-c2ccccc2)c(F)c1 (stereo not drawn) | -1.55% | –
CC1OC(O[C@H]2[C@@H](O)C[C@@]3(C)C([C@H](O)C[C@]4(C)C3CC=C3C5CC(C)(C)CC[C@]5(C(=O)OC5OC(CO)C(O)C(O)C5OC5OCC(OC6OCC(OC7OCC(O)C(O)C7O)C(O)C6O)C(OC6OCC(O)(CO)C6O)C5O)CC[C@]34C)[C@]2(C)CO)C(O)C(O)C1O (stereo partly drawn) | -1.65% [at 6.55 µM] | –
C/C=C/C1=CC2=CC(=O)C(C)(O)C(OC(=O)c3c(C)cc(O)cc3O)C2CO1 (stereo not drawn) | -5.29% [at 38.5 µM] | –
c1ccc(C(OC2CCN(CCCc3nn[nH]n3)CC2)c2ccccc2)cc1 | 3.57% | –
N[C@H]1C[C@H]1c1ccc(-c2cccc(O)c2)cc1 | – | inactive
NCCOCCOCCNC(=O)Cc1ccc(Nc2nc(NCc3ccc(F)cc3)nc(NCC3CCCCC3)n2)cc1 | 1.6% | –
COc1cc(-c2cccc(O)c2)cc2c1OCO2 | 12.1% | –
CCC[C@@H]1C[C@@H](C(=O)N[C@@H]([C@H]2O[C@H](SC)[C@H](OP(=O)(O)O)[C@@H](O)[C@H]2O)[C@H](C)Cl)N(C)C1 | -1.53% [at 25.3 µM] | –
CCCC(N[C@@H](C)C(=O)N1[C@H](C(=O)O)C[C@@H]2CCCC[C@@H]21)C(=O)OCC (stereo partly drawn) | 5.53% | –
C=CC(C)(C)C12CC3C(=O)NC(Cc4cnc[nH]4)C(=O)N3C1Nc1ccccc12 (stereo not drawn) | 3.09% [at 38.5 µM] | –
CC1OC(OC2C(C)OC(OC3C(OC(=O)/C=C/c4ccc(O)cc4)C(CO)OC(OC4(COC(=O)/C=C/c5ccc(O)cc5)OC(CO)C(O)C4O)C3OC3OCC(O)(CO)C3O)C(O)C2O)C(O)C(O)C1O (stereo not drawn) | -0.759% [at 11.6 µM] | –

SMILES | activity change, negative = cytotoxicity | Potency
CC1CCC2(C(=O)OC3OC(COC4OC(CO)C(O)C(O)C4O)C(O)C(O)C3O)CCC3(C)C(=CCC4C5(C)CCC(O)C(C)(C(=O)O)C5CCC43C)C2C1(C)O (stereo not drawn) | 5.49% [at 11.6 µM] | –
CN1Cc2c(N)cccc2C(c2ccccc2)C1 (stereo not drawn) | -6.59% | –
CC(C)=CC/C=C(/C)[C@H]1CC[C@]2(C)[C@@H]1[C@H](O)CC1[C@@]3(C)CC[C@H](O)C(C)(C)[C@@H]3[C@@H](O[C@@H]3O[C@H](CO)[C@@H](O)[C@H](O)[C@H]3O[C@@H]3O[C@@H](C)[C@H](O)[C@@H](O)[C@H]3O)C[C@]12C (stereo partly drawn) | 0.109% [at 25.3 µM] | –
COc1cc(C2c3cc(O)c(OC)cc3CC(CO)C2CO)ccc1O (stereo not drawn) | -2.38% [at 38.5 µM] | –
CC/C=C\C[C@H]1C(=O)C=C[C@@H]1CCCCCCCC(=O)O | 0.458% | –
CC1=CCC2C(C)(CO)CCCC2(CO)C1CO (stereo not drawn) | 2.5% | –
C[C@@H]1O[C@@H](O[C@@H]2[C@@H](O)[C@@H](O)[C@H](O[C@@H]3[C@@H](O)[C@@H](O[C@]4(CO)O[C@H](CO)[C@@H](O)[C@@H]4OC(=O)/C=C/c4ccc(O)cc4)O[C@H](CO)[C@H]3OC(=O)/C=C/c3ccc(O)cc3)O[C@H]2C)[C@H](O)[C@H](O)[C@H]1O | 1.92% [at 11.6 µM] | –
CC(=O)OCC(=O)O[C@@H]1[C@H]2[C@@H](OC(=O)c3ccccc3)[C@@H](C)C[C@]2(O)[C@H](OC(C)=O)C2(C)[C@H]3CC(C)(C)C(=O)[C@@H]3CC1(OC(C)=O)[C@@H]2OC(C)=O (stereo partly drawn) | 7.39% [at 25.3 µM] | –
O=S(=O)(NC1CCNCC1)c1cc(S(=O)(=O)c2ccccc2)ccc1C(F)(F)F | 3.04% | –
COCC(=O)N1CCc2cc(-c3csc(NC(=O)c4cc(OC)cc(OC)c4)n3)ccc21 | -4.36% | –
CC1(C)OC(=O)C(OCC2CC2)=C1c1ccc(S(C)(=O)=O)cc1 | -2.55% | –
C[C@]12CCC[C@](C)(C(=O)O)C1CCC13C=C(CO)C(CCC12)C3 (stereo partly drawn) | 6.27% [at 38.5 µM] | –
Cc1coc2c1CC1OC1(C)CCC1OC1(C)C2 (stereo not drawn) | -0.239% | –
C/C=C1\[C@H](O[C@@H]2O[C@H](CO)[C@@H](O)[C@H](O)[C@H]2O)OC=C(C(=O)OC)[C@H]1CC(=O)OC | -2.48% [at 25.3 µM] | –
C=CCc1ccc(O[C@@H]2O[C@H](CO[C@@H]3O[C@H](CO)[C@@H](O)[C@H](O)[C@H]3O)[C@@H](O)[C@H](O)[C@H]2O)c(O)c1 | 0.831% [at 25.3 µM] | –
C=C1CCC2C(C)(C(=O)O)CC(O)CC2(C)C1CC/C(C)=C/C(=O)O (stereo not drawn) | 4.4% [at 38.5 µM] | –
O=C(NC[C@H](O)CN1CCc2ccccc2C1)c1cc(NC2COC2)ncn1 | -12.3% | –
Nc1ncnc2c1ncn2[C@H]1CCCO1 | 4.03% | –
CC1(C)CCCC2(C)C3=C(C(=O)OC3O)C(O)CC12 (stereo not drawn) | -1.3% | –

From PubChem BioAssay (NCATS)
